Screens as filed in PubChem BioAssay.
HIF-2a block = inhibitors of HIF-2a; AID 624352; hit rate 0.72% among 360,000; inhibition, % at 18.8 µM; 786-0 RCC cells HIF-2a reporter, luciferase luminescence, overnight;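 active means inhibition of the luminescence signal of 40% or more relative to plate controls, in a single-dose primary screen at 18.75 µM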
CHOP inh = blocks CHOP induction under ER stress; hit rate 3.8% among 220,000; CHO-K1 CHOP-promoter luciferase, tunicamycin-induced, 15-18 h; inhibition, % at 10 µM;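 active means compounds that reduced the stress-induced luciferase reporter signal by more than about 70% of percent inhibition, limit read from the data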;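 further: 0% = tunicamycin plus vehicle and 100% = wells without tunicamycin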
CF NFkB block = inhibitors of cystic fibrosis induced NF-kB; KKLEB NF-kB-GFP reporter, PAF-induced, GFP fluorescence overnight; inhibition, % at 5 µM; hit rate 0.86% among 360,000; AID 588850;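 active means at least 50% inhibition at 5 µM, scaled per plate between neutral and stimulator controls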;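 further: PAF is a Pseudomonas aeruginosa culture filtrate used as stimulus; plate controls were PAF-stimulated DMSO wells for no effect and unstimulated DMSO wells for full effect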
TRPM1 prom inh = inhibitors of MITF-driven TRPM1 promoter in melanoma cells. hit rate 0.83% among 330,000. SK-MEL-5 TRPM1 promoter luciferase, 24 h. inhibition, % at 12.5 µM;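 active means mean inhibition across replicates of 60% or more, whatever share of single replicates reaches that level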
KKLEB cytotox = CF airway cell cytotoxicity counter-screen | KKLEB CF airway cells viability, ATPlite luminescence, overnight; active compounds read low; cells stimulated with P. aeruginosa culture filtrate | activity change (cytotoxicity), % at 5 µM | hit rate 0.36% among 360,000;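 active means corrected activity change at or below -50% at 5 µM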
Peg3 prom inh = Peg3 promoter activity inhibition. HeLa PEG-Prom luciferase reporter, luminescence, overnight. inhibition, % at 20 µM. hit rate 1.7% among 360,000. AID 588405;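 active means inhibition of at least 50% at 20 µM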
Starred values were filed as active, the others as inactive. An excerpt weighted towards active compounds, which were near 4.3% of everything screened.

`NC1=C(Br)C(=O)c2ccccc2C1=O` gave HIF-2a block -44, CHOP inh 4, CF NFkB block 14, TRPM1 prom inh 71*, KKLEB cytotox 14 and Peg3 prom inh -69.
`CNc1nc(-c2ccccc2)c2sccc2n1` gave HIF-2a block -16, CF NFkB block 17, KKLEB cytotox -10 and Peg3 prom inh -3.
Cc1ccc2c(c1)[C@H]1[C@H](CO2)[C@H](c2ccccc2)[C@]2(C)C(=O)Nc3cc(F)ccc3C(=O)N12 was read as HIF-2a block 16, CF NFkB block 26, TRPM1 prom inh 23, KKLEB cytotox -27 and Peg3 prom inh 68*.
For OC(c1ccc(Cl)c(F)c1)c1ncc(-c2ccccc2F)[nH]1 (stereo unspecified) the results were HIF-2a block -52, CF NFkB block -11, KKLEB cytotox -3 and Peg3 prom inh -5.
Cc1ccc(N2C(=O)CS/C2=N\C(=S)Nc2ccccc2)cc1 was read as HIF-2a block -10, CHOP inh 43, CF NFkB block 6, KKLEB cytotox -1 and Peg3 prom inh -9.
`Cc1ccc(NCC(=O)c2ccccc2)cc1Cl` gave HIF-2a block -80, CHOP inh -5, CF NFkB block 14, TRPM1 prom inh -9, KKLEB cytotox -13 and Peg3 prom inh 14.
For COc1ccc(-c2noc(CCC(=O)NCc3cc(Br)ccc3OC)n2)cc1 the results were HIF-2a block 18, CHOP inh 45, CF NFkB block -1, TRPM1 prom inh 4, KKLEB cytotox -10 and Peg3 prom inh -6.
Screening COc1cc2c(c(Br)c1N)-c1cc(Br)c(N)cc1C2=O returned HIF-2a block -60, CF NFkB block -95, KKLEB cytotox -9 and Peg3 prom inh -50.
`CCN(c1ccccc1)c1nc(=O)c2cccnc2s1` gave HIF-2a block 0, CHOP inh -4, CF NFkB block -20, TRPM1 prom inh 4, KKLEB cytotox 17 and Peg3 prom inh -8.
`Cc1ccc(S(=O)(=O)N2[C@H](CC(=O)c3cccs3)OC[C@@H]2C)cc1` gave HIF-2a block 2.
CN1CCN(c2ccc(Nc3ccnc4cc(Cl)ccc34)cc2)CC1 was read as HIF-2a block 1, CF NFkB block -49, TRPM1 prom inh 22, KKLEB cytotox -6 and Peg3 prom inh 61*.
`CCOC1=C2CN(S(=O)(=O)c3ccc(C)cc3)C(c3ccc(CC)cc3)CC2N(S(=O)(=O)c2ccc(C)cc2)C(c2ccc(CC)cc2)C1` (stereo unspecified) gave HIF-2a block 1.
CN(C)c1ccc(/C=C/c2ccc3ccccc3[n+]2C)cc1 was read as HIF-2a block -59, CHOP inh 70*, CF NFkB block -73, TRPM1 prom inh 88*, KKLEB cytotox -13 and Peg3 prom inh 37.
For C(=C\c1ccccc1)/C=N/Nc1nc(N2CCCCC2)nc(N2CCCCC2)n1 the results were HIF-2a block 1, CHOP inh 37, CF NFkB block -2, TRPM1 prom inh -7, KKLEB cytotox -16 and Peg3 prom inh 51*.
Screening Cn1c(=O)[nH]c(=O)c2c1nc(N1CCC(Cc3ccccc3)CC1)n2Cc1ccccc1 returned HIF-2a block 21, CHOP inh 88*, CF NFkB block 34, TRPM1 prom inh 7, KKLEB cytotox -11 and Peg3 prom inh 16.
Cc1nc(C(=O)O)nn1-c1cc(Cl)ccc1Cl was read as HIF-2a block 3, CHOP inh 0, CF NFkB block 14, TRPM1 prom inh -3, KKLEB cytotox -2 and Peg3 prom inh 4.
Screening CCn1cc(CN2CCCC(C(=O)Nc3cccc(-c4cc5ccccc5[nH]4)c3)C2)c(C)n1 (stereo unspecified) returned HIF-2a block 13, CF NFkB block -3, TRPM1 prom inh 4, KKLEB cytotox -10 and Peg3 prom inh -1.
Screening O=C(NCCCN1CCOCC1)C(=O)N/N=C/c1c2ccccc2cc2ccccc12 returned HIF-2a block 33, CHOP inh 53, CF NFkB block -15, TRPM1 prom inh 21, KKLEB cytotox -5 and Peg3 prom inh 70*.
Screening O=C(CCOc1ccccc1)Nc1ccnn1C1CCN(C(=O)CCC(F)(F)F)CC1 returned HIF-2a block -54, CF NFkB block -2, TRPM1 prom inh -13, KKLEB cytotox -4 and Peg3 prom inh -41.
CCOC(=O)c1c(C)oc2c1c(C=NCc1ccccn1)c(O)c1ccccc12 was read as HIF-2a block -40, CHOP inh 82*, CF NFkB block 34, TRPM1 prom inh 30, KKLEB cytotox 9 and Peg3 prom inh 14.
COc1ccc(CCNC(=O)CCCOc2ccc(Cl)cc2)cc1OC was read as HIF-2a block 22, CF NFkB block 6, TRPM1 prom inh 16, KKLEB cytotox 3 and Peg3 prom inh 12.
Screening CCOC(=O)c1ccc(NC(=O)c2nc[nH]c2C(=O)N2CCN(c3ccccc3)CC2)cc1 returned HIF-2a block -7, CHOP inh 73*, CF NFkB block 14, TRPM1 prom inh 12, KKLEB cytotox 1 and Peg3 prom inh 28.
For COc1ccc2c(c1)CC(N1CCN(C)CC1)c1cc(OC)ccc1S2 (stereo unspecified) the results were HIF-2a block 11, CF NFkB block 25, TRPM1 prom inh 1, KKLEB cytotox -15 and Peg3 prom inh 69*.
`CC(C)c1cccc(-c2csc(C(O)c3cccc(Cl)c3)n2)c1` (stereo unspecified) gave HIF-2a block 1, CF NFkB block 7, KKLEB cytotox 10 and Peg3 prom inh 31.
Nc1ccc2cc3[nH]c4cc(N)ccc4c3nc2c1 was read as HIF-2a block -41, CF NFkB block -469, TRPM1 prom inh 83*, KKLEB cytotox -4 and Peg3 prom inh 28.
`O=C(c1cccc(F)c1)N1CCN=C1SCc1cccnc1` gave HIF-2a block 13, CHOP inh 86*, CF NFkB block 10, TRPM1 prom inh -2, KKLEB cytotox 15 and Peg3 prom inh -10.
For O=C(C1CCC(C(=O)N2CCc3ccccc32)CC1)N1CCc2ccccc21 (stereo unspecified) the results were HIF-2a block 19, CHOP inh 56, CF NFkB block -23, TRPM1 prom inh 2, KKLEB cytotox 9 and Peg3 prom inh 5.
Screening Cc1ccc(NC(=O)Cc2nnc(SCC(=O)c3ccc(Br)cc3)n2C)cc1 returned HIF-2a block 15, CHOP inh 88*, CF NFkB block -4, TRPM1 prom inh 5, KKLEB cytotox 1 and Peg3 prom inh 16.
